What all share (test): qHTS profiling for inhibitors of Plasmodium falciparum proliferation (AID 504749); also: nearly all actives have a fitted effect of over 60% in size
What all share (conditions): P. falciparum in erythrocytes, SYBR Green DNA, 72 h; series mostly up to 28.7 µM
(In general: In qHTS, concentration-response curves come from the screen itself.)

One assay deals with CP291. The essentials: (§1)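 P. falciparum-infected erythrocytes (0.3% parasitemia, 2.5% hematocrit) incubated with compound 72 h at 37 C, 5% CO2. Parasite DNA detected by SYBR Green after lysis, overnight at room temperature; normalised to 0.29 uM artemisinin and DMSO.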
The subject of the next assay is CP297. The method, boiled down: as §1
A further assay deals with CP305. The essentials: as §1
A further assay has as its system CP315. The essentials:
as §1

The subject of a further assay is CP325. The essentials:
as §1

The next assay deals with CP329. The method, boiled down: as §1
The test system of the next assay is CP335. The method, boiled down:
as §1

The next assay relates to DFO2036. The essentials: as §1
A further assay deals with DIV14. The method, boiled down: as §1
The test system of a further assay is DIV17. The essentials:
as §1

In the next assay the test system is DIV30. The essentials: as §1
A further assay relates to Dd2. The essentials:
as §1

The next assay has as its system ECU. The method, boiled down:
as §1

The subject of the next assay is FAB9. The essentials: as §1
The test system of a further assay is GB4. The method, boiled down: as §1
A further assay relates to HB3. The method, boiled down:
as §1

Another assay has as its system ICS. The method, boiled down: as §1
For the next assay, the system named is JCK. The method, boiled down: as §1
For the next assay, the system named is N140. The essentials:
as §1

The next assay relates to P93_24. The essentials: as §1

Inconclusive results are not listed. The source made the active and inactive calls. Calls follow the shape of the dose curve; as a rule, active = well fitted inhibition curve with a large enough effect; inconclusive = small, poorly fitted or top-dose-only effect; inactive = flat fitted curve, though single readings scatter.
Potency is read from the fitted curve at half-maximal effect.

As to `CC(=O)Oc1ccc(C(=C2CCCCC2)c2ccc(OC(C)=O)cc2)cc1`, the Potency result in the assay with CP291, in the assay on CP297, in the assay on CP305, in the assay with CP315, in the assay with CP325 and in the assay on CP329 was “inactive” throughout. In addition, the Potency result in the assay on CP335, with DFO2036, with DIV14, in the assay on DIV17, with DIV30 and in the assay on Dd2 was “inactive” throughout. The Potency result with ECU, in the assay with FAB9, in the assay on GB4, in the assay on HB3, with ICS and in the assay with JCK was “inactive” in each case. Besides, the Potency entry in the assay with N140 and in the assay on P93_24 was “inactive” throughout.

Consider `O=C1CCC(c2ccc(-n3ccnc3)cc2)=NN1`, for which the Potency entry in the assay on CP291, in the assay on CP297, with CP305, in the assay on CP315, with CP325 and with CP329 was “inactive” in each case. The Potency result in the assay on CP335, in the assay on DFO2036, in the assay with DIV14, in the assay with DIV17, in the assay with DIV30 and in the assay on Dd2 was “inactive” each time. The Potency entry with ECU, with FAB9, in the assay on GB4, with HB3, with ICS and in the assay with JCK was “inactive” in each case. The Potency entry in the assay on N140 and in the assay on P93_24 was “inactive” in each case.

As for `COCc1c(C(C)C)nc(C(C)C)c(/C=C/[C@@H](O)C[C@@H](O)CC(=O)O)c1-c1ccc(F)cc1`, the Potency result in the assay on CP291, in the assay with CP297, in the assay with CP305, in the assay with CP315, in the assay on CP325 and in the assay with CP329 was “inactive” in each case. Also, the Potency result in the assay on CP335, in the assay on DFO2036, in the assay on DIV14, with DIV17, in the assay with DIV30 and in the assay on Dd2 was “inactive” in each case. For the same compound, the Potency result in the assay with ECU, in the assay on FAB9, with GB4, in the assay with HB3, in the assay on ICS and with JCK was “inactive” each time. Moreover, the Potency result in the assay on N140 and with P93_24 was “inactive” in each case.

With `Cc1c(C)n(Cc2ccccc2)c2ccc(C(=O)OCCN(C)C)cc12`, the Potency entry in the assay on CP291, in the assay on CP297, with CP305, in the assay on CP315, with CP325 and in the assay on CP329 was “inactive” in each case. In addition, the Potency result in the assay on CP335, with DFO2036, in the assay on DIV14, with DIV17, in the assay on DIV30 and in the assay with Dd2 was “inactive” throughout. For the same compound, the Potency entry in the assay on ECU, in the assay with FAB9, in the assay on HB3, in the assay on JCK, in the assay on N140 and with P93_24 was “inactive” in each case.

In the case of `CCN(CC)C(=O)/C(C#N)=C/c1cc(O)c(O)c([N+](=O)[O-])c1`, the Potency entry in the assay with CP291, with CP297, with CP305, in the assay with CP315, in the assay on CP325 and in the assay on CP329 was “inactive” throughout. For the same compound, the Potency entry in the assay with CP335, in the assay with DFO2036, in the assay on DIV14, with DIV17, in the assay on DIV30 and with ECU was “inactive” throughout. In addition, the Potency result with FAB9, in the assay with GB4, in the assay on HB3, with JCK, in the assay with N140 and in the assay on P93_24 was “inactive” each time. The Potency in the assay with Dd2 was 447 nM (active).

For the compound `CCCCCC=CCC=CCCCCCCCC(=O)OCC`, the Potency result with CP291, with CP297, in the assay on CP305, in the assay with CP315, with CP325 and with CP329 was “inactive” throughout. For the same compound, the Potency entry in the assay with CP335, in the assay on DFO2036, in the assay with DIV14, with DIV17, in the assay with DIV30 and in the assay with Dd2 was “inactive” throughout. Besides, the Potency result in the assay with ECU, in the assay on FAB9, in the assay on GB4, in the assay with HB3, in the assay with ICS and with JCK was “inactive” in each case. In addition, the Potency result with N140 and in the assay with P93_24 was “inactive” in each case.

For the compound `O=c1ccc2ccccc2o1`, the Potency result with CP291, in the assay on CP297, in the assay with CP305, with CP315, in the assay on CP325 and with CP329 was “inactive” in each case. Besides, the Potency result with CP335, in the assay on DFO2036, with DIV14, in the assay on DIV17, in the assay with DIV30 and in the assay with Dd2 was “inactive” in each case. The Potency result with ECU, in the assay with FAB9, with GB4, with HB3, in the assay with ICS and in the assay on JCK was “inactive” throughout. Moreover, the Potency entry in the assay on N140 and in the assay on P93_24 was “inactive” throughout.

Consider `Cc1c(C(C)C)c(=O)n(-c2ccccc2)n1C`, for which the Potency entry in the assay with CP291, in the assay on CP297, in the assay on CP305, in the assay on CP315, in the assay on CP325 and in the assay on CP329 was “inactive” in each case. Moreover, the Potency result in the assay with CP335, with DFO2036, in the assay with DIV14, in the assay on DIV17, in the assay with DIV30 and in the assay with Dd2 was “inactive” in each case. The Potency entry with ECU, in the assay on FAB9, in the assay on GB4, in the assay on HB3, in the assay with ICS and with JCK was “inactive” throughout. For the same compound, the Potency entry in the assay with N140 and in the assay with P93_24 was “inactive” throughout.

As to `CCOc1ccc(NC(=O)CC(C)O)cc1` (stereo not given), the Potency result in the assay with CP291, with CP297, in the assay on CP305, in the assay on CP315, with CP325 and in the assay on CP329 was “inactive” each time. Moreover, the Potency entry with CP335, in the assay with DFO2036, in the assay with DIV14, in the assay on DIV17, in the assay on DIV30 and in the assay with Dd2 was “inactive” each time. In addition, the Potency result in the assay on ECU, in the assay on FAB9, in the assay with GB4, in the assay on HB3, in the assay on ICS and in the assay with JCK was “inactive” each time. For the same compound, the Potency result in the assay on N140 and in the assay on P93_24 was “inactive” each time.

Take `OCc1ccccc1O`: the Potency entry in the assay on CP291, with CP297, with CP305, in the assay on CP315, with CP325 and with CP329 was “inactive” in each case. The Potency entry in the assay on CP335, in the assay with DFO2036, with DIV14, in the assay with DIV17, in the assay with DIV30 and in the assay on Dd2 was “inactive” each time. Also, the Potency entry in the assay on ECU, in the assay on FAB9, in the assay on GB4, in the assay with HB3, in the assay with ICS and with JCK was “inactive” in each case. Further, the Potency result in the assay with N140 and in the assay on P93_24 was “inactive” in each case.

In the case of `O=C(Nc1ccc(Oc2ccc(Cl)cc2)c(Cl)c1)c1cc(I)cc(I)c1O`, the Potency result with CP291, in the assay on CP297, in the assay with CP305, with CP315, in the assay on CP325 and in the assay with CP329 was “inactive” each time. Besides, the Potency entry with CP335, in the assay with DFO2036, in the assay on DIV14, in the assay on DIV17, in the assay with DIV30 and with Dd2 was “inactive” in each case. For the same compound, the Potency entry with FAB9, in the assay on GB4, in the assay on HB3, in the assay with JCK, in the assay with N140 and in the assay with P93_24 was “inactive” throughout.

Regarding `CC1(C)CCC(NC(=O)[C@@H](N)CCC(=O)O)CC1`, the Potency result with CP291, with CP297, in the assay with CP305, with CP315, in the assay on CP325 and in the assay on CP329 was “inactive” each time. Also, the Potency result with CP335, in the assay on DFO2036, in the assay with DIV14, in the assay on DIV17, with DIV30 and in the assay on Dd2 was “inactive” in each case. Besides, the Potency entry with ECU, in the assay with FAB9, in the assay with GB4, with HB3, in the assay with ICS and in the assay on JCK was “inactive” throughout. The Potency entry with N140 and with P93_24 was “inactive” each time.
